TRPM1 prom inh: reduces MITF-dependent TRPM1 promoter luciferase signal. inhibition, % at 12.5 µM. SK-MEL-5 TRPM1 promoter luciferase, 24 h. hit rate 0.83% among 330,000. AID 488899;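 active = mean inhibition across replicates of 60% or more, whatever share of single replicates reaches that level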
TWEAK Fn14 block: blocks TWEAK-Fn14 interaction in a reporter cell assay; TWEAK-stimulated Fn14 reporter cells, luciferase luminescence, 8 h; inhibition, % at 10 µM; hit rate 2% among 360,000; AID 1159606; in the data active = inhibition above about 50%
Shn3 3UTR inh: reduces Shn3 3'UTR luciferase signal in osteoblasts; Clone20 osteoblast Shn3 3'UTR firefly luciferase, 24 h; inhibition, % at 12.5 µM; hit rate 0.52% among 360,000; AID 588674;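 active = mean inhibition of at least 75% with every replicate also reaching 75%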;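 note: 0% = median of neutral control wells and 100% = pilot-screen positive control compound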
HIF-2a block: blocks HIF-2a reporter activity. 786-0 RCC cells HIF-2a reporter, luciferase luminescence, overnight. inhibition, % at 18.8 µM. hit rate 0.72% among 360,000. AID 624352;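 active = inhibition of the luminescence signal of 40% or more relative to plate controls, in a single-dose primary screen at 18.75 µM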
TROY signal inh: blocks TROY-dependent signaling in reporter cells; Q293 LMP1-TROYcd NF-kB luciferase reporter, 4 h; hit rate 0.98% among 360,000; inhibition, % at 10 µM; AID 1347056;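 active = compounds whose plate-normalised and pattern-corrected inhibition of the luciferase reporter signal at the single screening dose is 50% or more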
LMP1 NFkB inh: reduces LMP1-driven NF-kappaB luciferase signal. LMP1-induced NF-kappaB luciferase reporter cells, luminescence. inhibition, % at 12.5 µM. hit rate 0.69% among 350,000. AID 504558; in the data active = inhibition above about 41%;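 note: 0% = neutral control wells and 100% = reference inhibitor control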
* marks the source's active call; other numbers are inactive results. Most compounds without a hit are left out; they make up all but 3.4% or so of the library.

C=C(C)CN1C(=O)C(C)SC1=NN=C1SCC(=O)N1C (stereo unspecified) was read as TWEAK Fn14 block 16.9, Shn3 3UTR inh -1.1, HIF-2a block 7.4, TROY signal inh -3.1 and LMP1 NFkB inh -2.6.
`CN=c1scc(-c2cccs2)n1/N=C/c1ccc(O)c(O)c1O` gave TRPM1 prom inh 4.2, TWEAK Fn14 block 86.8*, Shn3 3UTR inh 73.0, HIF-2a block -90.6, TROY signal inh 89.0* and LMP1 NFkB inh 17.5.
Screening O=c1[nH]cc(CCc2ccccc2)c(=O)[nH]1 returned TWEAK Fn14 block 7.2, Shn3 3UTR inh -1.5, HIF-2a block 1.2, TROY signal inh 2.7 and LMP1 NFkB inh -2.0.
`CN(C(=O)c1ccc(NC(=O)Cc2ccc(NC(=O)C3CCCN(C(=O)C4CC4)C3)cc2)cc1)C1CCCC1` (stereo unspecified) gave TRPM1 prom inh -3.7, TWEAK Fn14 block -0.8, Shn3 3UTR inh -2.4, HIF-2a block 3.3, TROY signal inh -10.9 and LMP1 NFkB inh -1.5.
`Cc1ccc(Cn2ccsc2=NC(=O)COC(=O)c2ccc(NC(=O)CC#N)cc2)cc1` gave TRPM1 prom inh 10.8, TWEAK Fn14 block 26.1, Shn3 3UTR inh 44.4, HIF-2a block 0.8, TROY signal inh 31.2 and LMP1 NFkB inh 13.1.
`O=C(CCn1c(=O)oc2ccccc21)Nc1nc2ccccc2s1` gave TRPM1 prom inh -21.4, TWEAK Fn14 block 0.3, Shn3 3UTR inh -14.7, HIF-2a block -72.4, TROY signal inh -32.6 and LMP1 NFkB inh -3.7.
`CC(=O)CSc1nc(N)c(C#N)c(-c2cccs2)c1C#N` gave TRPM1 prom inh -5.8, TWEAK Fn14 block 51.7*, Shn3 3UTR inh 35.8, HIF-2a block 6.4, TROY signal inh 11.6 and LMP1 NFkB inh 2.1.
`Cc1ccc(C)c(NC(=S)NC(NC(=O)OCc2ccccc2)C(Cl)(Cl)Cl)c1` (stereo unspecified) gave TRPM1 prom inh 1.2, TWEAK Fn14 block 60.6*, Shn3 3UTR inh 15.3, HIF-2a block 24.1, TROY signal inh 49.0 and LMP1 NFkB inh 4.9.
`COc1cc([C@@H]2c3cc4c(cc3[C@@H](O[C@@H]3O[C@@H]5CO[C@@H](C)O[C@H]5[C@H](O)[C@H]3O)[C@H]3COC(=O)[C@H]23)OCO4)cc(OC)c1O` gave TRPM1 prom inh 16.9, TWEAK Fn14 block -106.2, Shn3 3UTR inh 81.3, HIF-2a block 11.6, TROY signal inh -42.8 and LMP1 NFkB inh 69.9*.
Screening COc1ccc(C(NC(=O)C(C)C)c2ccc3cccnc3c2O)cc1 (stereo unspecified) returned TRPM1 prom inh 76.3*, TWEAK Fn14 block 22.1, Shn3 3UTR inh 94.8*, HIF-2a block 22.6, TROY signal inh 3.9 and LMP1 NFkB inh 24.1.
`CCC1CCCCN1CC(=O)c1c(C)[nH]c2ccccc12` (stereo unspecified) gave TRPM1 prom inh 5.9, TWEAK Fn14 block 24.4, Shn3 3UTR inh 5.9, HIF-2a block 12.0, TROY signal inh -6.5 and LMP1 NFkB inh 1.9.
For COc1ccc(Nc2oc(COc3cccc(C)c3)nc2C#N)cc1 the results were TRPM1 prom inh -23.5, TWEAK Fn14 block 67.5*, Shn3 3UTR inh -30.9, HIF-2a block -70.1, TROY signal inh -64.4 and LMP1 NFkB inh -0.9.
For CCn1c(SCC(=O)NCC2CCCO2)nnc1-c1c[nH]c2ccccc12 (stereo unspecified) the results were TRPM1 prom inh 8.8, TWEAK Fn14 block 63.4*, Shn3 3UTR inh 1.8, HIF-2a block 9.7 and LMP1 NFkB inh 4.4.
For CCN(CC)S(=O)(=O)c1ccc(N2CCCC2)c(NC(=O)CSCc2c(C)noc2C)c1 the results were TWEAK Fn14 block 6.5, Shn3 3UTR inh -6.7, HIF-2a block 3.2, TROY signal inh 1.9 and LMP1 NFkB inh 1.0.
`Nc1nc(N)c2cc(Sc3ccc4ccccc4c3)ccc2n1` gave TWEAK Fn14 block 52.1*, Shn3 3UTR inh 84.6, HIF-2a block 14.4 and TROY signal inh 84.0*.
For Nc1nc(SCc2ccc(Cl)cc2Cl)n[nH]1 the results were TRPM1 prom inh -44.2, TWEAK Fn14 block -14.7, Shn3 3UTR inh -42.8, HIF-2a block -112.4, TROY signal inh -14.8 and LMP1 NFkB inh -9.6.
Screening Cc1nn(C)c(C)c1NS(=O)(=O)c1ccccc1Cl returned TRPM1 prom inh -2.9, TWEAK Fn14 block -3.0, Shn3 3UTR inh 8.4, HIF-2a block 3.9, TROY signal inh -0.4 and LMP1 NFkB inh 3.7.
For CC(=O)N(CN1C(=O)CCC1=O)c1ccc(Cl)c(Cl)c1 the results were TRPM1 prom inh 29.9, TWEAK Fn14 block 73.4*, Shn3 3UTR inh 18.8, HIF-2a block 16.2, TROY signal inh 57.6* and LMP1 NFkB inh 1.1.
`O=C(CC1C[C@H](C(=O)N2CCOCC2)[C@@]2(CCC3CCCC3)c3[nH]c4ccccc4c3CCN2C1=O)NCC12CC3CC(CC(C3)C1)C2` (stereo partly specified) gave TRPM1 prom inh 14.2, TWEAK Fn14 block 50.5*, Shn3 3UTR inh 81.1, HIF-2a block -28.8, TROY signal inh 3.3 and LMP1 NFkB inh 11.6.
For Cc1ccc(Cn2c(=N)n(CC(=O)c3ccc([N+](=O)[O-])cc3)c3ccccc32)cc1 the results were TRPM1 prom inh 98.3*, TWEAK Fn14 block -4.5, Shn3 3UTR inh 8.7, HIF-2a block 8.5, TROY signal inh 9.1 and LMP1 NFkB inh -1.0.
Clc1ccc(-c2csc(=Nc3cccnc3)n2CCCn2ccnc2)cc1Cl was read as TRPM1 prom inh -0.8, TWEAK Fn14 block 66.0*, Shn3 3UTR inh 48.7, HIF-2a block 33.9, TROY signal inh 45.6 and LMP1 NFkB inh 30.0.
For COc1ccc(N(CC(=O)NCCSCc2ccccc2C)S(=O)(=O)c2ccccc2)cc1 the results were TRPM1 prom inh -14.4, TWEAK Fn14 block 26.7, Shn3 3UTR inh -4.3, HIF-2a block 26.5, TROY signal inh 76.4* and LMP1 NFkB inh -0.3.
Screening COc1cc(/C=N\Nc2nc3ccccc3[nH]2)cc(OC)c1OC returned TRPM1 prom inh 2.1, TWEAK Fn14 block 62.0*, Shn3 3UTR inh 51.2, HIF-2a block -53.5, TROY signal inh 51.2* and LMP1 NFkB inh 14.8.
Screening COC(=O)[C@]12CCCCC=C1N(Cc1cccc3ccccc13)C(=O)[C@H](CC(=O)NCC13CC4CC(CC(C4)C1)C3)C2 returned TWEAK Fn14 block -3.1, HIF-2a block 2.9 and TROY signal inh 12.1.
`Cc1cc(C(=O)COC(=O)c2ccc[nH]c2=O)c(C)n1-c1ccccc1` gave TRPM1 prom inh -26.0, TWEAK Fn14 block 58.4*, Shn3 3UTR inh 16.1, HIF-2a block 43.8*, TROY signal inh 71.1* and LMP1 NFkB inh 47.0*.
`Cc1ccc(NC(=O)COc2ncnc3ccccc23)cc1S(=O)(=O)N1CCOCC1` gave TRPM1 prom inh 22.0, TWEAK Fn14 block 13.0, Shn3 3UTR inh -0.4, HIF-2a block 19.5, TROY signal inh 13.4 and LMP1 NFkB inh -0.5.
`O=C(COc1coc(CN2CCc3ccccc3C2)cc1=O)Nc1ccccc1F` gave TRPM1 prom inh -3.2, TWEAK Fn14 block -4.8, Shn3 3UTR inh -4.9, HIF-2a block -8.5, TROY signal inh 1.5 and LMP1 NFkB inh -2.8.
`Cc1nc(C)n(C(C)CNC(=O)c2ccccc2)n1` (stereo unspecified) gave TRPM1 prom inh 7.9, TWEAK Fn14 block 4.3, Shn3 3UTR inh 8.6, HIF-2a block 17.8, TROY signal inh -4.7 and LMP1 NFkB inh -8.9.
